BioA inh = M. tuberculosis BioA enzyme inhibitors, primary screen, biochemical, plate reader, single point, HTS; 7,8-diaminopelargonic acid synthase BioA (Mycobacterium tuberculosis); purified M. tuberculosis BioA enzyme; inhibition, % at 9.99 µM; 0.096% of 360,000 active; AID 602481, 2012; in the data active = inhibition above about 40%
FBA Mtb inh = Mtb FBA enzyme inhibitors, primary screen, biochemical, fluorescence, strain H37Rv; 2.3% of 360,000 active; Fructose-bisphosphate aldolase (Mycobacterium tuberculosis (strain ATCC 25618 / H37Rv)), …; purified M. tuberculosis FBA, fluorescence read-out; inhibition, % at 1 µM; AID 588726, 2011; in the data active = inhibition above about 27%;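 also: 0% = vehicle and 100% = reference inhibitor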
Target sequence (P9WQA3 whole entry, looked up): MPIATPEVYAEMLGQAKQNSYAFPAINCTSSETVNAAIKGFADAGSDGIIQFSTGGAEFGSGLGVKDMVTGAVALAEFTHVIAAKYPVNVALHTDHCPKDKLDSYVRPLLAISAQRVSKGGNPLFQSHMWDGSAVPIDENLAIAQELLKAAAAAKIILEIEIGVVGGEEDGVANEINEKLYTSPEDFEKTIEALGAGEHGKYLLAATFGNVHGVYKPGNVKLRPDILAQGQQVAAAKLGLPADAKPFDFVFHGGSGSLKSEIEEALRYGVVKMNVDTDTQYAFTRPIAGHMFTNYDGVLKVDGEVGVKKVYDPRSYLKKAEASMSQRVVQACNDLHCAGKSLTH
GDH-TPI counter = GDH-TPI coupling enzyme inhibitors, primary screen, artefact control for M. tuberculosis FBA inhibitor project, biochemical, absorbance, full deck | GDH-TPI coupled enzyme counterscreen, NADH absorbance | inhibition, % at 4.8 µM | 1.2% of 360,000 active | AID 588335, 2011; in the data active = inhibition above about 30%;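 also: 0% = DMSO wells and 100% = wells lacking the enzyme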
SARS 3CLpro inh = SARS-CoV 3CLpro protease inhibitors, primary screen, biochemical, quenched FRET; recombinant SARS-CoV 3CLpro, quenched FRET peptide cleavage; inhibition, % at 6 µM; 0.14% of 290,000 active; AID 1706, 2009; in the data active = inhibition above about 12%
FadD28 binding = inhibitors of FadD28 bisubstrate probe binding, primary screen, biochemical, fluorescence polarization, single point; inhibition, % at 12.5 µM; 0.22% of 360,000 active; in the data active = inhibition above about 8.5%, passing the limit was not always enough
Numbers without * were called inactive; . = no result shown; + = active, no number. Shown are actives, neighbours in structure and some others; about 3.1% of the full set was active somewhere.

SMILES	BioA inh	FBA Mtb inh	GDH-TPI counter	SARS 3CLpro inh	FadD28 binding
Cc1cc(=O)oc2c3c(cc(OCC(=O)NCc4ccccc4)c12)OC(C)(C)CC3	0.4	150.2*	27.4	-1.3	-1.2
NC(=O)COc1ccc2cc(-c3ccccc3)c(=O)oc2c1	0.2	+	30.8*	0.0	-0.7
COc1cc(/C=C/C(=O)N2CCC=CC2=O)cc(OC)c1OC	1.8	2.8	35.3*	.	-0.9
C[C@H](CO)N1C[C@H](C)[C@H](CN(C)S(=O)(=O)c2cccs2)Oc2ccc(NC(=O)C3CC3)cc2CC1=O	0.4	.	.	.	.
CCOC(=O)c1c(C)n(C)c2ccc(OC(=O)c3ccco3)cc12	-1.9	0.9	5.6	0.4	0.1
COC(=O)c1sc(NC(=O)c2ccc(C)o2)nc1C	.	0.5	34.7*	1.4	-1.5
COc1ccc(-c2oc3cccnc3c2C#CC2(O)CCCCC2)cc1	-2.1	+	34.5*	3.3	-8.9
Cc1cc(C(=O)N/N=C/c2ccc(-c3ccccc3Cl)o2)n[nH]1	-1.0	2.1	34.5*	3.0	-0.8
O=C(c1ccccc1)N(Cc1ccccc1)c1ccccn1	-0.7	-0.6	-2.0	3.0	-1.5
Cn1cc(-c2nnc(-c3ccccc3)o2)c2ccccc21	0.0	172.9*	15.0	2.9	2.0
CC(=O)Nc1ccc2c3c(cccc13)C(=O)N(c1ccccc1)C2=O	.	+	12.3	2.3	-1.2
COc1ccc([C@H]2CC(=O)C=C(c3cc4ccccc4s3)C2)cc1OC	2.4	0.4	32.6*	.	-3.3
CC(C)C(=O)c1ccc(O)c(O)c1	0.3	7.3	37.7*	2.5	-0.1
C[C@@H]1CN([C@@H](C)CO)C(=O)Cc2cc(NC(=O)CCCCCC(=O)Nc3ccccc3N)ccc2O[C@@H]1CN(C)S(=O)(=O)c1ccc(F)cc1	-0.7	.	.	.	.
Cc1noc(C)c1NC(=O)N[C@@H]1CC[C@@H](CCNC(=O)C2CCC2)O[C@H]1CO	-1.9	.	.	.	.
C[C@@H]1CN([C@H](C)CO)C(=O)c2cc(-c3ccccc3)cnc2O[C@H]1CN(C)Cc1cccnc1	17.7	.	.	.	.
C/C(=N\NC(=O)c1ccc(F)cc1)c1ccc(N2CCOCC2)cc1	.	1.6	17.9	-1.0	0.8
C[C@@H]1CCCCO[C@@H](CN(C)S(C)(=O)=O)[C@@H](C)CN([C@H](C)CO)C(=O)c2cc(NC(=O)c3ccncc3)ccc2O1	-1.5	.	.	.	.
CC(C)n1c(=N)c(C(=O)NCCc2ccccc2)cc2c(=O)n3ccccc3nc21	1.7	+	12.1	0.0	-3.7
O=c1cc(-c2ccc(O)c(O)c2)oc2c1ccc1ccccc12	-4.6	-3.6	12.6	.	.
COCC(=O)Nc1ccc2c(c1)C(=O)N(C)C[C@@H](OC)[C@@H](C)CN(Cc1ccccc1OC)[C@H](C)CO2	0.4	.	.	.	.
COc1ccc(OC)c(C=NNC(=O)c2ccc(NS(=O)(=O)c3cccs3)cc2)c1	-0.2	16.4	38.9*	.	0.1
C[C@@H]1CN([C@H](C)CO)C(=O)Cc2cc(NC(=O)C3CC3)ccc2O[C@@H]1CN(C)Cc1ccc2c(c1)OCO2	0.8	.	.	.	.
N#Cc1nc(-c2ccc(OCc3ccccc3)cc2)oc1NCc1ccco1	-1.2	6.9	19.8	2.4	2.0
O=C(Nc1cccc([N+](=O)[O-])c1)NC1CCCCCCC1	-0.8	0.0	-8.4	0.3	17.6*
SMILES	BioA inh	FBA Mtb inh	GDH-TPI counter	SARS 3CLpro inh	FadD28 binding
O=C1CC(c2ccccc2)Oc2cc(O)cc(O)c21 (configuration not stated)	0.0	-2.7	17.4	.	-1.2
c1ccc(CCNc2cnccn2)cc1	-2.2	+	13.3	-0.5	-0.9
Cc1nc2ccccc2c2nc(NC(=O)C(F)(F)F)nn12	.	1.9	-21.9	-1.0	-2.3
O=C(Cc1ccc([N+](=O)[O-])cc1)OCc1ccc([N+](=O)[O-])cc1	.	-1.4	0.7	-0.6	.
COc1ccc(C(C(=O)NCC2CCCO2)N(C(=O)c2snc(C(N)=O)c2N)c2ccccc2)cc1OC (configuration not stated)	-0.1	13.4	26.9	-0.2	.
COc1ccc(-c2cc3nc(-c4ccccc4)cc(N4CCN(C(=O)c5ccccc5)CC4)n3n2)cc1	.	2.9	9.0	.	-3.3
